The list is not random: actives were taken first. Their share in the collection is about 3.4%.
HGIII-sPLA2 inh – Inhibits HGIII-sPLA2 liposome hydrolysis, primary screen. Q9NZ20. QFRET BODIPY PC-A2 liposome hydrolysis, fluorescence. inhibition, % at 12.2 µM. hit rate 0.56% among 370,000;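 active = inhibition above mean plus 3 SD of compounds lying within the high and low control bounds, cut at about 19% in these data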;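 also: 0% = median of test compound wells and 100% = no enzyme DMSO wells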
ADAM17 inh – ADAM17 inhibition, QFRET primary screen; P78536; inhibition, % at 6.95 µM; recombinant ADAM17, EDANS/DABCYL FRET peptide cleavage; hit rate 0.83% among 370,000; AID 720648;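 active = inhibition above the mean of compounds lying between control limits plus 3 SD, set per campaign, cut at about 8.5% in these data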;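 also: 0% = DMSO-only wells as the low control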
Target sequence (P78536 215-824 limits assumed): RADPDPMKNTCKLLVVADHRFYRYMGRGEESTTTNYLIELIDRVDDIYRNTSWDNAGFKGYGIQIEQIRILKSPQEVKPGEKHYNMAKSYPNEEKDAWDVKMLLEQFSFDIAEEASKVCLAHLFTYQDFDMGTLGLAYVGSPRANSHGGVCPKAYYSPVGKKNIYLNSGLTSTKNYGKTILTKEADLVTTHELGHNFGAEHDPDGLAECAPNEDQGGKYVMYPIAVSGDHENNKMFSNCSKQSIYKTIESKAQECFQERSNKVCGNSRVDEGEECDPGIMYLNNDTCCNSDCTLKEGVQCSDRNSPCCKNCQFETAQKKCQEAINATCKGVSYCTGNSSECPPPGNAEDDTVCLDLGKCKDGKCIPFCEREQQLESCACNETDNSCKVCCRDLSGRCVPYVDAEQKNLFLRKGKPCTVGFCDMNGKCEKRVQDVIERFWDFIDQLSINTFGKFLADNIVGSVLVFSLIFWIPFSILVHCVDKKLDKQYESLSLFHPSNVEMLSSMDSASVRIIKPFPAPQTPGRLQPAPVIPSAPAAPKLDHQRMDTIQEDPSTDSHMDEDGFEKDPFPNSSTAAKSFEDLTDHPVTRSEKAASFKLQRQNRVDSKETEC
KLK7 zymogen act – activators of human kallikrein-7 zymogen | P49862 | activation, % at 7 µM | purified proKLK7, EDANS-DABCYL substrate fluorescence; 100% is mature enzyme control, 0% vehicle | hit rate 0.9% among 370,000;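 active = activation above the mean of all tested compounds plus 3 SD, computed per campaign excluding outliers beyond control limits, cut at about 13% in these data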
ADAM10 inh – ADAM10 inhibition, QFRET primary screen; recombinant ADAM10, EDANS/DABCYL FRET peptide cleavage, 3 h; inhibition, % at 7 µM; hit rate 0.62% among 370,000; AID 720582;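 active = inhibition above a per-campaign cutoff equal to the mean of compounds falling between control-based bounds plus 3 SD, cut at about 20% in these data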;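 also: 0% = DMSO wells while the 100% control is not disclosed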
NRP1-CendR mod – NRP-1/CendR interaction modulation; O14786; FAM-RPARPAR peptide binding to NRP-1, fluorescence polarization; inhibition, % at 25 µM; hit rate 0.85% among 360,000; AID 602438;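 active = inhibition or corrected inhibition above about 18%, plus a signal ratio from 0.5 to 1.5, limit read from the data, passing the limit was not always enough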
ADAM10 confirm – confirmation of inhibitors of human ADAM10; shares compounds with ADAM10 inh; ADAM10 QFRET peptide cleavage, EDANS fluorescence; inhibition, % at 6.95 µM; hit rate 1% among 2,100;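 active = inhibition above about 20% chosen separately for each screening run, limit read from the data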;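 also: 0% = DMSO wells and 100% = marimastat wells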
ADAM17 counter – ADAM17 inhibition, counter-screen for ADAM10 exosite hits. shares compounds with ADAM10 inh. hit rate 0.5% among 2,100. ADAM17 QFRET peptide cleavage, EDANS fluorescence. inhibition, % at 6.95 µM;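 active = mean triplicate inhibition above the solvent-only control wells' mean plus 3 SD, cut at about 12% in these data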;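 also: 0% = DMSO wells and 100% = marimastat wells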
ADAM10 ctr – ADAM10 inhibition, counter-screen for ADAM17 exosite hits; AID 743256; recombinant ADAM10, EDANS/DABCYL FRET peptide cleavage, 3 h; inhibition, % at 6.95 µM; hit rate 47% among 2,900; shares compounds with ADAM17 inh;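 active = mean inhibition over the triplicate runs exceeds the activity threshold set in the earlier primary screen, cut at about 20% in these data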;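 also: 0% = DMSO wells and 100% = marimastat wells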
ADAM17 confirm – confirmation of inhibitors of human ADAM17 | shares compounds with ADAM17 inh | recombinant ADAM17, EDANS/DABCYL QFRET peptide cleavage | inhibition, % at 6.95 µM | hit rate 65% among 2,900;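 active = mean inhibition across replicates above the hit cutoff set in the primary screen, cut at about 8.5% in these data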;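 also: 0% = DMSO wells and 100% = marimastat wells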
Starred values were filed as active, the others as inactive.

`CC(C)[C@H](NC(=O)OCc1ccccc1)C(=O)N[C@@H](Cc1ccccc1)C1(O)CN(C)C(C(=O)NCc2ccccn2)CO1` (stereo not given in full) gave HGIII-sPLA2 inh -4, ADAM17 inh -3 and ADAM10 inh -8.
O=C(Nc1cccnc1)c1ccc(N2CCCC2)c([N+](=O)[O-])c1 was read as HGIII-sPLA2 inh 2, ADAM17 inh 4, KLK7 zymogen act 0, ADAM10 inh 16 and NRP1-CendR mod -4.
O=[N+]([O-])c1cc(C(F)(F)F)ccc1NCCc1c[nH]c2ccc(O)cc12 was read as HGIII-sPLA2 inh -23, ADAM17 inh 13*, KLK7 zymogen act 0, ADAM10 inh 31*, NRP1-CendR mod -15, ADAM10 confirm 5, ADAM17 counter 1, ADAM10 ctr 27* and ADAM17 confirm 14*.
Screening CCN(CC(=O)Nc1ccc(OC)cc1)CC(=O)Nc1ccc(Br)cc1F returned HGIII-sPLA2 inh -15, ADAM17 inh 0, KLK7 zymogen act 1, ADAM10 inh 6 and NRP1-CendR mod -2.
For COc1ccccc1NC(=O)C(=O)N/N=C(\C)CC(=O)Nc1ccc(OCc2ccccc2)cc1 the results were HGIII-sPLA2 inh -13, ADAM17 inh 3, KLK7 zymogen act 0, ADAM10 inh 4 and NRP1-CendR mod 8.
CCOC(=O)c1ccc(NC(=O)C2CCCN(S(=O)(=O)c3ccc(F)cc3)C2)cc1 (stereo not given) was read as HGIII-sPLA2 inh -35, ADAM17 inh 8.8*, KLK7 zymogen act -1, ADAM10 inh 25*, NRP1-CendR mod -3, ADAM10 confirm 1, ADAM17 counter 1, ADAM10 ctr 17 and ADAM17 confirm 13*.
`Cc1ccc(C)c(N(CC(=O)Nc2cc(Cl)ccc2Oc2ccccc2)S(C)(=O)=O)c1` gave HGIII-sPLA2 inh -20, ADAM17 inh 10*, KLK7 zymogen act -1, ADAM10 inh 29*, NRP1-CendR mod -7, ADAM10 confirm 6, ADAM17 counter 3, ADAM10 ctr 24* and ADAM17 confirm 13*.
COCc1ccc(C(=O)Nc2cccc(S(=O)(=O)N(C)c3ccccc3)c2)cc1 was read as HGIII-sPLA2 inh -21, ADAM17 inh 3, KLK7 zymogen act 1, ADAM10 inh 7 and NRP1-CendR mod 0.
For COc1ccccc1-c1nnc(SC/C(O)=C(\C#N)c2nc3ccccc3[nH]2)n1C1CCCCC1 the results were HGIII-sPLA2 inh -15, ADAM17 inh 8.7*, KLK7 zymogen act -1, ADAM10 inh 28*, NRP1-CendR mod -28, ADAM10 confirm 1, ADAM17 counter 0, ADAM10 ctr 6 and ADAM17 confirm 5.
Cc1ccc(CNC(=O)C(=O)NCC2OCCN2S(=O)(=O)c2ccc(Br)cc2)cc1 (stereo not given) was read as HGIII-sPLA2 inh -19, ADAM17 inh 6, KLK7 zymogen act 1, ADAM10 inh 6 and NRP1-CendR mod -2.
Screening COc1ccc(S(=O)(=O)N(CC(=O)Nc2ccc(S(=O)(=O)N3CCOCC3)cc2)Cc2ccc(F)cc2)cc1 returned HGIII-sPLA2 inh -40, ADAM17 inh 9.4*, KLK7 zymogen act -1, ADAM10 inh 32*, NRP1-CendR mod 6, ADAM10 confirm 7, ADAM17 counter 2, ADAM10 ctr 41* and ADAM17 confirm 16*.
`O=C1N[C@@H](Cc2c[nH]c3ccccc23)COC(=O)[C@@H](Cc2ccc(F)cc2)C/C=C\C[C@H]1CC(=O)N(CCO)Cc1ccccc1` gave HGIII-sPLA2 inh -86, ADAM17 inh 9.7*, KLK7 zymogen act 1, ADAM10 inh 24*, NRP1-CendR mod 15, ADAM10 confirm 4, ADAM17 counter 2, ADAM10 ctr 30* and ADAM17 confirm 15*.

Screening results from PubChem.
